The results in this text go back to PubChem BioAssay AID686948 (National Center for Advancing Translational Sciences (NCATS), 2013).

The source made the active and inactive calls. Calls follow the shape of the dose curve; as a rule, active = well fitted inhibition curve with a large enough effect; inactive = flat fitted curve, though single readings scatter.

The target of the test is Tyrosine-protein kinase Yes (Homo sapiens) (UniProt P07947). Briefly: qHTS for small molecule inhibitors of Yes1 kinase: Confirmatory screen on the cherrypicks. Particulars: Recombinant Yes1, ADP-Glo luminescence, poly(E4Y) substrate. The text has this: The Src family of non-receptor protein tyrosine kinases contains nine members, including Yes1, Src, Fyn, Lyn, and […]. These kinases have important roles in a variety of cellular functions, such as cell proliferation, survival, and differentiation. Src, the most well characterized member of this family, has been previously identified as a proto-oncogene. […] In melanoma, it has been shown that Yes1, and not other family members, such as Src, is functionally involved in the malignant phenotype. Additionally, a recent study examining the downregulation of Yes1 by shRNA found significant effects on cell survival/growth for basal-like and Her2-positive breast cancers. […]
Two microliter of Yes1 enzyme (columns 1-2, 5-48; Millipore, Billerica, MA) are dispensed into Greiner, white solid-bottom 1536-well assay plates; columns 3 and 4 receive buffer without Yes1 as a control for maximum inhibition. […] The production of ADP is then quantified by the ADP-Glo Kit (Promega, Madison, WI). First, 2 uL of the first kit reagent is added, and the reaction is incubated for 45 minutes; then, 4 uL of the second kit reagent are added and the reaction is incubated for 30 minutes at which time the luminescence is read on a Viewlux plate reader (Perkin-Elmer, Waltham, MA). […]

Tyrosine-protein kinase Yes (Homo sapiens), sequence (P07947 whole entry, looked up): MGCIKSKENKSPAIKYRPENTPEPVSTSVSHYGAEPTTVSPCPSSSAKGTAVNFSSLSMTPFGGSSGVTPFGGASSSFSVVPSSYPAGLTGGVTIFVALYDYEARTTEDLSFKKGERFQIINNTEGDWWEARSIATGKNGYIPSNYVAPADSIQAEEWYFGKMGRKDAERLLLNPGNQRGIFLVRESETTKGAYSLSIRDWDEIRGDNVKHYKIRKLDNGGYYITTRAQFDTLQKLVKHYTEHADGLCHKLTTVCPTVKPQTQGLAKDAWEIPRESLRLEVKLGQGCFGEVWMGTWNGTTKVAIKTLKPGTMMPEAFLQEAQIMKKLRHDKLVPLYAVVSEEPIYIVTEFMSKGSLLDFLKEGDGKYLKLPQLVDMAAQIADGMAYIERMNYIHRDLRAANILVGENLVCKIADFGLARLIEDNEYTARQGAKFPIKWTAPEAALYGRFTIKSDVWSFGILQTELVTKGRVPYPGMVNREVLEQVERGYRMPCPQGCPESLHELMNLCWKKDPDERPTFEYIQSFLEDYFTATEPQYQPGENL

Regarding `c1cc(-c2cnn3cc(-c4ccc(OCCN5CCCCC5)cc4)cnc23)ccn1`, the Potency was 196 nM (active).
